Results published in PubChem BioAssay (EPA / NIEHS).
Inconclusive results are not listed. Activity calls are given as the source filed them. How the source made its calls, unless noted: active means hit-call score of the fitted dose curve at least 0.9, where 1 is the maximum; inactive means score below 0.9.

What was measured:
[1] = CCTE_Mundy_HCI_Cortical_Synap_Neur_Matur_NeuriteSpotCountPerNeuron: CCTE's Synaptogenesis and Neurite Maturation Assay in rat cortical cells for Neurite Spot Count per Neuron Count, Mundy Lab (AID 2284215)
In short: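 Developing rat cortical neurons, with glia suppressed by AraC, are exposed to chemicals from DIV 7 to DIV 12. Automated fluorescence imaging of MAP2-labelled neurites and synaptophysin puncta yields a count per neuron, normalised against DMSO wells.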

[2] = CCTE_Mundy_HCI_Cortical_Synap_Neur_Matur_SynapseCount: CCTE's Synaptogenesis and Neurite Maturation Assay in rat cortical cells for Synapse Count, Mundy Lab (AID 2284218)
In short: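 Read-out: synapse number per neuron, automated high-content imaging of fixed cells immunostained for MAP2 and synaptophysin plus Hoechst nuclei. Rat primary cortical cultures, AraC at DIV 5, chemical dosing DIV 7–12. Positive-direction fit relative to DMSO.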

[3] = CCTE_Mundy_HCI_Cortical_Synap_Neur_Matur_NeuriteCount: CCTE's Synaptogenesis and Neurite Maturation Assay in rat cortical cells for Neurite Count, Mundy Lab (AID 2284222);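 further: exposure from day 7 to day 12 in vitro with readout at day 12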
In short: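 Primary rat cortical cells were plated, treated with AraC at DIV 5, then exposed to chemicals from DIV 7 through DIV 12. After fixation and immunostaining for MAP2 and synaptophysin, imaging quantified neurites, with DMSO as the negative control.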

[4] = CCTE_Mundy_HCI_Cortical_Synap_Neur_Matur_CellBodySpotCount: CCTE's Synaptogenesis and Neurite Maturation Assay in rat cortical cells for Cell Body Spot Count, Mundy Lab (AID 2284223)
In short: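 Chemicals were applied to AraC-treated rat primary cortical cells at DIV 7 and measured at DIV 12. Fixed cells were labelled for MAP2, synaptophysin and nuclei, and high-content imaging gave cell body synaptophysin spot counts per neuron relative to DMSO.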

[5] = CCTE_Mundy_HCI_hNP1_Pro_ResponderAvgInten: CCTE's Proliferation Assay in human neuroprogenitor cells, Mundy Lab (AID 2284224; active means hit-call score of the fitted dose curve at least 0.9, where 1 is the maximum;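 further: human neural progenitor cells hNP1 derived from WA09 embryonic stem cells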)
In short: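 Proliferation read as average intensity of BrdU-positive cells, imaged at 26.25 h post-dosing: chemical exposure started after 40–44 h culture, BrdU during final 4 h, paraformaldehyde fixation. Positive-direction fit relative to DMSO.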

[6] = CCTE_Mundy_HCI_Cortical_NOG_NeuronCount: CCTE's Neurite Outgrowth Assay in rat cortical cells for Neuron Count, Mundy Lab (AID 2284236; active means hit-call score of the fitted dose curve at least 0.9, where 1 is the maximum;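 further: neurons counted by imaging betaIII-tubulin and Hoechst stained cortical cells; cells exposed to compound for about 48 hours before fixation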)
In short: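 Read-out: neuron number by high-content imaging of betaIII-tubulin (Alexa Fluor-488) and Hoechst-labelled rat primary cortical cells.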

[7] = CCTE_Mundy_HCI_Cortical_NOG_BPCount: CCTE's Neurite Outgrowth Assay in rat cortical cells for Branch Point Count, Mundy Lab (AID 2284237)
In short: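 Measured 50.33 h after dosing, this morphology endpoint uses rat primary cortical cultures labelled for betaIII-tubulin. Branch points are quantified by high-content imaging, with DMSO as negative control and baseline.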

[8] = CCTE_Mundy_HCI_hNP1_Casp3_7: CCTE's Caspase-Glo 3/7 Assay in human neuroprogenitor cells for Apoptosis, Mundy Lab (AID 2284240)
In short: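 Luminescent caspase-3/7 readout, 26.5 h post-dose, in human neural progenitor cells from WA09 embryonic stem cells. Cells grew 40–44 h at 37 °C, 5% CO2 before chemical addition. Activity analysed as signal increase over DMSO baseline.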

[9] = CCTE_Mundy_HCI_hNP1_CellTiter: CCTE's Cell Titer-Glo 2 Assay in human neuroprogenitor cells for Viability, Mundy Lab (AID 2284241; active means hit-call score of the fitted dose curve at least 0.9, where 1 is the maximum)
In short: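 Viability read as luminescent ATP content (CellTiter-Glo, 30 min room temperature) twenty-four hours after dosing, relative to DMSO. Cells: WA09-derived hNP1 neuroprogenitors on poly-L-ornithine/laminin, plated 40 to 44 hours before chemical.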

[10] = IUF_NPC2c_oligodendrocyte_migration_120hr: Leibniz Research Institute for Environmental Medicine (IUF) 120-hour Neural Progenitor Cell Migration Assay for Oligodendrocyte Migration (NPC2c) (AID 2284297);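 further: O4-positive oligodendrocyte migration distance divided by radial glia migration distance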
In short: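 Using fetal brain neural progenitor spheres differentiating in N2 medium at 37C, compounds were present for 120 h. Oligodendrocyte migration distance, normalized to radial glia migration, was measured from imaged O4 staining.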

[11] = IUF_NPC2a_radial_glia_migration_120hr: Leibniz Research Institute for Environmental Medicine (IUF) 120-hour Neural Progenitor Cell Migration Assay for Radial Glia Migration (NPC2a) (AID 2284298)
In short: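 Exposure of 0.3 mm primary hNPC spheres runs day 0 to 120 h with a half-volume medium change at day 3. Fixed cells get Hoechst staining; high-content analysis of nuclear positions yields radial glia migration distance per well, compared against DMSO controls.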

[12] = IUF_NPC2a_radial_glia_migration_72hr: Leibniz Research Institute for Environmental Medicine (IUF) 72-hour Neural Progenitor Cell Migration Assay for Radial Glia Migration (NPC2a) (AID 2284299)
In short: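 Readout: mean of four manual brightfield measurements of radial glia migration distance (um) at 72 h. hNPC spheres (0.3 mm) exposed to 7 compound concentrations plus solvent control on PDL/laminin, 37C, 5% CO2; activity fitted relative to DMSO.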

[13] = IUF_NPC2b_neuronal_migration_120hr: Leibniz Research Institute for Environmental Medicine (IUF) 120-hour Neural Progenitor Cell Migration Assay for Neuron Migration (NPC2b) (AID 2284300)
In short: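 Fetal human NPC spheres migrate on PDL/laminin during 120 h compound treatment; neuronal migration distance, glia-normalized, scored versus DMSO control.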

[14] = IUF_NPC3_neuronal_differentiation_120hr: Leibniz Research Institute for Environmental Medicine (IUF) 120-hour Neuronal Differentiation Assay (NPC3) (AID 2284301)
In short: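 hNPC spheres, PDL/laminin, DMEM/F12 3:1 + 1% N2, 37C, 5% CO2; 7 concentrations + solvent control, 5 d exposure, half-change day 3. Fix 120 h; TUBB3/Hoechst ICC, CNN neuron calling; % neurons vs nuclei, DMSO-normalized.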

[15] = IUF_NPC4_neurite_length_120hr: Leibniz Research Institute for Environmental Medicine (IUF) 120-hour Neuronal Morphology Assay for Neurite Length (NPC4) (AID 2284302)
In short: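 hNPC spheres (0.3 mm, fetal brain GW 16-19) on PDL/laminin, DMEM:F12 3:1 + 1% N2, 37C 5% CO2; 7 concs + solvent control, day 0-5, half medium change d3; fix 120 h, TUBB3 ICC, mean neurite length um vs DMSO.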

[16] = IUF_NPC4_neurite_area_120hr: Leibniz Research Institute for Environmental Medicine (IUF) 120-hour Neuronal Morphology Assay for Neurite Area (NPC4) (AID 2284305; active means hit-call score of the fitted dose curve at least 0.9, where 1 is the maximum)
In short: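 hNPC spheres on PDL/laminin, N2 medium, 37C/5% CO2; dosed day 0, half-medium refresh day 3; fixed 120 h; TUBB3/Hoechst ICC, high-content imaging; neurite area = mean pixels per neuron (nuclei excluded); DMSO baseline, max 0.1%.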

[17] = IUF_NPC2-5_cytotoxicity_72hr: Cytotoxicity Assessment at 72 hours in the Leibniz Research Institute for Environmental Medicine (IUF) Neural Progenitor Cell Migration and Differentiation Assay for Cytotoxicity (NPC2-5) (AID 2284306; active means hit-call score of the fitted dose curve at least 0.9, where 1 is the maximum;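 further: LDH release into supernatant measured by resorufin fluorescence marking membrane damage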)
In short: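 hNPC spheres (0.3 mm), PDL/laminin, DMEM/F12 3:1 + 1% N2; cpd from d0, 7 concs + SC, DMSO max 0.1%; half-medium refresh d3. Readout: supernatant LDH via resorufin fluorescence (RFU), 72 h; gain-of-signal fit.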

[18] = IUF_NPC2-5_cytotoxicity_120hr: Cytotoxicity Assessment at 120 hours in the Leibniz Research Institute for Environmental Medicine (IUF) Neural Progenitor Cell Migration and Differentiation Assay (NPC2-5) (AID 2284307; active means hit-call score of the fitted dose curve at least 0.9, where 1 is the maximum)
In short: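 Membrane-integrity loss is quantified by LDH in supernatant after five days of exposure of migrating, differentiating human fetal NPC spheres; seven serially diluted concentrations are tested with DMSO kept at or below 0.1%.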

[19] = IUF_NPC2-5_cell_number_120hr: Cell Number Assessment at 120 hours in the Leibniz Research Institute for Environmental Medicine (IUF) Neural Progenitor Cell Migration and Differentiation Assay (NPC2-5) (AID 2284308);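 further: count of Hoechst-stained nuclei in migration zone around plated human neural progenitor spheres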
In short: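 Seven-point serial dilutions plus solvent control were applied to plated 0.3 mm hNPC spheres at differentiation start, with medium half-replaced at day 3. Nuclei positive for Hoechst in the migration zone were enumerated at 120 h.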

[20] = IUF_NPC2-5_viability_120hr: Viability Assessment at 120 hours in the Leibniz Research Institute for Environmental Medicine (IUF) Neural Progenitor Cell Migration and Differentiation Assay (NPC2-5) (AID 2284312)
In short: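 Human fetal neural progenitor spheres (0.3 mm) plated on poly-D-lysine/laminin in N2 differentiation medium, exposed 120 h with half-medium refresh at day 3. Viability by alamar blue resazurin fluorescence; 7 concentrations, DMSO max 0.1%.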

[21] = CCTE_Mundy_HCI_iCellGluta_NOG_NeuriteLength: CCTE's Neurite Outgrowth Assay in iCellGluta cells for Neurite Length, Mundy Lab (AID 2284318; active means hit-call score of the fitted dose curve at least 0.9, where 1 is the maximum)
In short: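 Automated high-content imaging of betaIII-tubulin (Alexa Fluor-488) and Hoechst-stained cells gave neurite length, normalized to the DMSO baseline.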

[22] = IUF_NPC1_cytotoxicity_72hr: Cytotoxicity Assessment at 72 hours in the Leibniz Research Institute for Environmental Medicine (IUF) Neural Progenitor Cell Proliferation Assay (NPC1) (AID 2284332; active means hit-call score of the fitted dose curve at least 0.9, where 1 is the maximum;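 further: rising LDH signal means more cytotoxicity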)
In short: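 LDH in supernatant, resazurin→resorufin fluorescence (RFU), 72 h exposure, no re-dosing. Cells: primary hNPC spheres, one per well, EGF+FGF medium, 37C/5% CO2, pH 7.2-7.6. Fit: positive direction vs baseline and dynamic range.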

[23] = CCTE_Mundy_HCI_iCellGluta_NOG_NeuronCount: CCTE's Neurite Outgrowth Assay in iCellGluta cells for Neuron Count, Mundy Lab (AID 2284340; active means hit-call score of the fitted dose curve at least 0.9, where 1 is the maximum;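 further: cells fixed about 48 h after compound addition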)
In short: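 Neuron count read by automated high-content imaging of Hoechst 33342 and betaIII-tubulin/Alexa Fluor-488 labelling in human iPSC glutamatergic neurons. Activity fitted relative to DMSO.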

Measured: outcome

CC(C)c1nn(C(=O)NC(C)(C)C)c(=O)n1N
inactive: all assays above
